Caspase-1 inhib = qHTS Assay for Allosteric/Competitive Inhibitors of Caspase-1. P29466. Caspase-1 enzyme, Ac-WEHD-AFC fluorogenic rate. Potency, µM (highest dose often 57.5 µM), inactives show top-dose activity change, negative = inhibition, hits mostly inhibitors. hit rate 0.03% among 75,000. AID 900, 2007;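 further: plate controls were vehicle for no effect and no substrate for full effect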
Caspase-7 inhib = qHTS Assay for Allosteric/Competitive Inhibitors of Caspase-7 | recombinant caspase-7, Ac-DEVD-AFC fluorescence rate | Potency, µM (highest dose often 57.5 µM), for the others: top-dose activity change, negative = inhibition, hits mostly inhibitors | hit rate 0.02% among 75,000 | AID 889, 2007; active means well fitted inhibition curve with a large enough effect in the main read-out, with a control signal flat, not every such curve was filed as active; inconclusive means small, poorly fitted or top-dose-only effect, or a change in a side signal; further: % of control where 0% means no effect
Tau fil binding = qHTS Assay for Tau Filament Binding; hit rate 2% among 71,000; AID 596, 2007; Potency, µM (top dose mostly 57.1 µM), for the others: at the top dose activity change, negative = inhibition; recombinant tau filaments, thioflavin S fluorescence, 15 h; filaments grown with octadecylsulfate alongside compound; Microtubule-associated protein tau (Homo sapiens), P10636;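 further: on the % scale 0 is the no-effect control and ±100 the full control effect; actives lower thioflavin S fluorescence by blocking filaments or displacing dye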
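Read-out: ThS fluorescence, 450 nm excitation/510 nm emission; lower signal marks blocked filament formation or displaced dye. Tau at 1 uM with 30 uM ODS, 10 uM ThS, 5 mM DTT, 100 mM NaCl, 10 mM HEPES pH 7.4; 15 h, 37 C.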
ALOX15B inhib = qHTS Assay for Inhibitors of 15-hLO-2 (15-human lipoxygenase 2) | Polyunsaturated fatty acid lipoxygenase ALOX15B (Homo sapiens), O15296 | purified 15hLO-2, xylenol orange hydroperoxide absorbance | Potency, µM (titrated, usually from 57.1 µM), for the others: at the highest dose activity change, negative = inhibition, hits mostly inhibitors | hit rate 0.56% among 110,000; further: on the % scale 0 is the no-effect control and ±100 the full control effect; nearly all actives have a fitted effect of over 60% in size
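Read-out: hydroperoxide product oxidises ferrous iron, measured as xylenol orange complex via the 573-to-405 nm absorbance ratio after 30 min. Reaction: 50 nM enzyme, 15 min compound preincubation, 45 uM arachidonic acid, 90 min RT, Hepes pH 7.5 with Triton X-100.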
15-hLO inh = qHTS Assay for Inhibitors of 15-hLO (15-human lipoxygenase); purified 15hLO-1, xylenol orange hydroperoxide absorbance; Potency, µM (highest dose often 57.1 µM), without a hit: at the highest dose activity change, negative = inhibition, usual class: inhibitors; hit rate 1.4% among 74,000; AID 887, 2007; further: on the % scale 0 is the no-effect control and ±100 the full control effect; nearly all actives have a fitted effect of over 55% in size
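Quantitative HTS in 25 mM Hepes pH 7.5 containing 0.01% Triton X-100: human 15hLO-1 at 40 nM, arachidonic acid at 50 uM, 6 min turnover. Product quantified via ferrous oxidation/xylenol orange, 573:405 nm absorbance ratio.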
Hsp90 Hop PPI = qHTS Assay for Disrupters of an Hsp90 Co-Chaperone Interaction. Potency, µM (series often up to 57 µM), without a hit: top-dose activity change, negative = inhibition. Hsp90 C-terminal peptide / TPR2A (Hop) interaction, human. hit rate 0.44% among 71,000. AlphaScreen TPR2A-His6 binding biotin-Hsp90 C-terminal peptide; active means well fitted curve in either direction with a large enough effect; inconclusive means small, poorly fitted or top-dose-only effect, or another doubt; further: on the % scale 0 is the no-effect control and ±100 the full control effect
The depositor's hits bear a star; i = inactive; ? = inconclusive; nt = no result shown; ! = not active in a repeat; [ ] = another dose, or the depositor's remark. Sampled rows, rich in hits. Any-hit rate of the full collection: about 2.4%. Unless noted, the call rests on the fitted dose curve; in most records, active means well fitted curve in the direction sought with a large enough effect; inconclusive means small, poorly fitted or top-dose-only effect, or another doubt; inactive means no such curve, though single readings can be large; an effect the other way counts as inactive or inconclusive. Potency means the concentration at half of the fitted maximal effect.

SMILES	Caspase-1 inhib	Caspase-7 inhib	Tau fil binding	ALOX15B inhib	15-hLO inh	Hsp90 Hop PPI
COc1cc(NC(=O)c2cc(-c3cccnc3)nc3ccc(C)cc23)c(OC)cc1Cl	nt	nt	nt	22%	nt	nt
S=C(c1ccc(-c2ccc(Cl)c(Cl)c2)o1)N1CCOCC1	-5%	-5%	10µM*	-3%[2.29 µM]	?	?
C=CCSc1nnc2nc3c(nn12)c1cc(C)ccc1n3CC=C	-2%	-2%	6.3µM*	-10%	-14%	-18%
COc1ccccc1-n1c(SCC(N)=O)nc2c(c1=O)SCC2	nt	nt	nt	-5%	nt	nt
COc1ccc(CCNC(=O)c2ccc3nc(-c4ccco4)c(-c4ccco4)nc3c2)cc1OC	nt	?	3.2µM*	?	7.9µM*	-15%
COc1cc(C(=O)N(CCc2ccccc2)C2CC3CCC(C2)N3C)cc(OC)c1OC (stereo not drawn)	2%	0%	3%	12%	-7%	0%
CNC(=O)CCc1nc(-c2ccc(C(C)(C)C)cc2)no1	-7%	0%	0%	-10%	6%	0%
COc1cccc(Nc2ncc3nc(-c4ccc(F)cc4)c(=O)n(CCC#N)c3n2)c1	nt	?	484%	-1%	1%	-5%
CC(=O)C1=C(C)NC(SCC(=O)c2ccc(F)cc2)=C(C#N)C1c1ccco1 (stereo not drawn)	nt	?	77%	-9%	20µM*	17%
Cc1cc2nn(-c3cccc4ccccc34)nc2cc1N	?	-26%	7.9µM*	-18%	?	3%
CO/N=C(/CS(=O)(=O)Cc1ccccc1Cl)c1ccc(Cl)cc1Cl	nt	nt	nt	1%	nt	nt
CCSc1nc(-c2ccc(OC)cc2)ccc1C#N	-8%	-15%	13%	5%	-20%	25µM*
COc1ccc(-n2nc3ccccc3n2)cc1	-1%	0%	4%	-8%	4%	3%
COc1ccc2[nH]c(=O)c(CN(C3CCCCC3)C(c3nnnn3Cc3ccco3)C(C)C)cc2c1 (stereo not drawn)	?	?	31%	?	16µM*	-20%
CCCCN1C2CCCC1CC(NC(=O)c1ccc(OC)c(OC)c1)C2 (stereo not drawn)	-2%	-2%	0%	12%	-2%	-3%
CC(C)Sc1oc(-c2ccco2)nc1S(=O)(=O)c1ccc(F)cc1	-3%	-13%	-26%	nt	25µM*	-1%
Nc1c(S(=O)(=O)O)cc(S(=O)(=O)O)c2ccc(N=Nc3ccccc3)c(O)c12	2%[11.5 µM]	-2%[11.5 µM]	-1%[11.4 µM]	-2%[11.4 µM]	8%[11.4 µM]	?
COc1ccc(-c2c(=O)n(OCc3ccccn3)c3ccccc3[n+]2[O-])cc1OC	-5%	-6%	2.5µM*	nt	-15%	-30%
CN(C)C(=O)c1ccc(-c2cc(-n3ccnc3)ncn2)cc1	0%	-3%	-8%	-23%	25µM*	-6%
O=C(O)CCc1ccc(-c2ccccc2)n1CC(=O)O	-1%	-4%	5%	7%[2.29 µM]	-14%	-5%
CCCCC/C=C\C[C@H](O)/C=C\c1cccc(C[C@H](O)CCCCO)n1	2%	0%	-4%	-19%	20µM*	-11%
COc1cccc2cc3c(=O)n(-c4ccccc4)nc-3oc12	1%	-2%	16µM*	-16%	8%	-3%[2.3 µM]
CC(C)C1N(C(=O)CN2CCCC2)CCN1S(=O)(=O)c1ccccc1 (stereo not drawn)	-3%	-1%	nt	10%	3%	nt
O=C(NCCc1c[nH]c2ccccc12)Nc1ccccc1	nt	nt	nt	-1%	nt	nt
O=C(Cn1ncn2c(cc3ccccc32)c1=O)NCCC1=CCCCC1	-4%	-8%	-2%	-3%	16µM*	-2%
SMILES	Caspase-1 inhib	Caspase-7 inhib	Tau fil binding	ALOX15B inhib	15-hLO inh	Hsp90 Hop PPI
CCOC(=O)c1ccc(COC(=O)c2ccc3c(c2)-c2ccccc2C3=O)cc1	nt	nt	nt	9%	nt	nt
Cc1oc(/N=C/c2c(O)ccc3ccccc23)c(C#N)c1C	-15%	-19%	2.5µM*	?	?	-6%
N#CC1=C(N)C2=C(N3CCCCC3)CCCC2C1(C#N)C#N (stereo not drawn)	nt	?	i	?	13µM*	-19%
COc1cccc(-c2cc(C(=O)NCc3ccc(Cl)cc3)no2)c1	0%	1%	29%	?	-17%	2%
NC(=O)CSc1nnc2n(-c3ccccc3)c(=O)c3c4c(sc3n12)CCCCC4	nt	nt	nt	5%	nt	nt
COc1ccccc1NC(=O)CSc1nnc(Cn2cnc3ccccc32)n1C	1%	1%	-13%	0%	7%	6%
CCc1cc(=O)oc2cc(C)c(CN3CCCC(C)C3)c(O)c12 (stereo not drawn)	nt	nt	nt	-26%	nt	nt
N#CCSc1nc2cc(C(=O)N3CCCC3)ccc2c(=O)n1Cc1ccccc1	-2%	-2%	10%	3%	-11%	5%
N=C(N)SCCc1ccc(OCc2ccc([N+](=O)[O-])cc2)cc1	3%	1%	32µM*	39%	?	-3%
CCOC(=O)N1CCC(Nc2c(Nc3ccc(C)c(C)c3)c(=O)c2=O)CC1	-1%	-4%	20µM*	-11%	-15%	-8%
Nc1ccccc1NC1=CC(=O)CC(c2ccco2)C1 (stereo not drawn)	-3%	-21%	16µM*	-4%	?	-14%
CCOc1ccccc1OCc1nn2c(COc3ccccc3)nnc2s1	-4%	-3%	21%	-17%	3.2µM*	3%
Cc1cc(NC(=O)Cc2ccccc2)nc2c1c(=O)oc1ccccc12	nt	nt	nt	-1%	nt	nt
CN(C)c1cccc(O)c1	-14%	-2%	32µM*	-11%	-21%	-3%
Cc1cccc(CN2CCN(CC(=O)O)C2=O)c1	-2%	-2%	2%	3%	7%	-4%
CCOC(=O)c1[nH]c2ccc(C)cc2c1NC(=O)CN1CCCCC1	-1%	0%	-2%	-3%	-2%	-4%
COc1ccc(CCNc2ccncn2)cc1OC	nt	nt	nt	4%	nt	nt
COC(=O)Sc1nc(N2CCOCC2)c2c(c1C#N)CC(C)(C)OC2	nt	nt	nt	-11%	nt	nt

Compound activity as filed in PubChem BioAssay.
